{"source": "paper PMC8222333", "about": "“AsCas12a ultra nuclease facilitates the rapid generation of therapeutic cell medicines”", "binders": {"B1": {"name": "GACT (dsDNA)", "DNA 1": "GCTATCTAGTGCTCAGTACGCACTGGACTAGGAAACTTCTGGCAGGACCAGGTCATGAGATCGGAAGAGCACACGTCTGAACTCCAGTCA", "DNA 2": "TGACTGGAGTTCAGACGTGTGCTCTTCCGATCTCATGACCTGGTCCTGCCAGAAGTTTCCTAGTCCAGTGCGTACTGAGCACTAGATAGC", "RNA": "AAUUUCUACUCUUGUAGAUAGGAAACUUCUGGCAGGACC"}, "B2": {"name": "GAGG (dsDNA)", "DNA 1": "B1 DNA 1 with C28G, T29G", "DNA 2": "B1 DNA 2 with A62C, G63C", "RNA": "B1 RNA"}, "B3": {"name": "GCGT (dsDNA)", "DNA 1": "B1 DNA 1 with A27C, C28G", "DNA 2": "B1 DNA 2 with G63C, T64G", "RNA": "B1 RNA"}, "B4": {"name": "GGAT (dsDNA)", "DNA 1": "B1 DNA 1 with A27G, C28A", "DNA 2": "B1 DNA 2 with G63T, T64C", "RNA": "B1 RNA"}, "B5": {"name": "GCAC (dsDNA)", "DNA 1": "B1 DNA 1 with A27C, C28A, T29C", "DNA 2": "B1 DNA 2 with A62G, G63T, T64G", "RNA": "B1 RNA"}, "B6": {"name": "GCAG (dsDNA)", "DNA 1": "B1 DNA 1 with A27C, C28A, T29G", "DNA 2": "B1 DNA 2 with A62C, G63T, T64G", "RNA": "B1 RNA"}, "B7": {"name": "GCAT (dsDNA)", "DNA 1": "B1 DNA 1 with A27C, C28A", "DNA 2": "B1 DNA 2 with G63T, T64G", "RNA": "B1 RNA"}, "B8": {"name": "GCAA (dsDNA)", "DNA 1": "B1 DNA 1 with A27C, C28A, T29A", "DNA 2": "B1 DNA 2 with A62T, G63T, T64G", "RNA": "B1 RNA"}, "B9": {"name": "GCCT (dsDNA)", "DNA 1": "B1 DNA 1 with A27C", "DNA 2": "B1 DNA 2 with T64G", "RNA": "B1 RNA"}, "B10": {"name": "GGAG (dsDNA)", "DNA 1": "B1 DNA 1 with A27G, C28A, T29G", "DNA 2": "B1 DNA 2 with A62C, G63T, T64C", "RNA": "B1 RNA"}, "B11": {"name": "GGAC (dsDNA)", "DNA 1": "B1 DNA 1 with A27G, C28A, T29C", "DNA 2": "B1 DNA 2 with A62G, G63T, T64C", "RNA": "B1 RNA"}, "B12": {"name": "GAGT (dsDNA)", "DNA 1": "B1 DNA 1 with C28G", "DNA 2": "B1 DNA 2 with G63C", "RNA": "B1 RNA"}, "B13": {"name": "GGAA (dsDNA)", "DNA 1": "B1 DNA 1 with A27G, C28A, T29A", "DNA 2": "B1 DNA 2 with A62T, G63T, T64C", "RNA": "B1 RNA"}, "B14": {"name": "GAGC (dsDNA)", "DNA 1": "B1 DNA 1 with C28G, T29C", "DNA 2": "B1 DNA 2 with A62G, G63C", "RNA": "B1 RNA"}, "B15": {"name": "GCCC (dsDNA)", "DNA 1": "B1 DNA 1 with A27C, T29C", "DNA 2": "B1 DNA 2 with A62G, T64G", "RNA": "B1 RNA"}, "B16": {"name": "GGCA (dsDNA)", "DNA 1": "B1 DNA 1 with A27G, T29A", "DNA 2": "B1 DNA 2 with A62T, T64C", "RNA": "B1 RNA"}, "B17": {"name": "GCCG (dsDNA)", "DNA 1": "B1 DNA 1 with A27C, T29G", "DNA 2": "B1 DNA 2 with A62C, T64G", "RNA": "B1 RNA"}}, "note": "Residue numbers refer to the chain shown, from its start.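 Also: relative affinity from the bound to unbound sequence frequency ratio in Spec-seq.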"}
{"target": "dAsCas12a S542R (Acidaminococcus sp., UniProt U2UMQ6 1-1307, S542R;D908A;E993A;D1235A)", "assay": "Spec-seq (native PAGE EMSA with sequencing of bound and unbound); 25 mM Tris-HCl pH 7.4, 150 mM KCl, 5 mM MgCl2, 10% glycerol, 1 mM DTT, 40 ng/uL salmon sperm DNA; 400 nM Cas12a, 480 nM crRNA, 50 nM library, 37 C 1 h; native PAGE at room temperature; high values mean tight binding", "details": "protein: recombinant", "units": {"binding signal": "lnKA"}}
{"binder": "B1", "binding signal": -8.65}
{"binder": "B2", "binding signal": -8.75}
{"binder": "B3", "binding signal": -8.52}
{"binder": "B4", "binding signal": -8.54}
{"binder": "B5", "binding signal": -8.62}
{"binder": "B6", "binding signal": -8.35}
{"binder": "B7", "binding signal": -8.69}
{"binder": "B8", "binding signal": -8.78}
{"binder": "B9", "binding signal": -7.86}
{"binder": "B10", "binding signal": -8.39}
{"binder": "B11", "binding signal": -8.47}
{"binder": "B12", "binding signal": -8.58}
{"binder": "B13", "binding signal": -8.88}
{"binder": "B14", "binding signal": -8.89}
{"binder": "B15", "binding signal": -5}
{"binder": "B16", "binding signal": -8.26}
{"binder": "B17", "binding signal": -6.59}
{"target": "d-enCas12a (Acidaminococcus sp., UniProt U2UMQ6 1-1307, E174R;S542R;K548R;D908A;E993A;D1235A)", "assay": "Spec-seq (native PAGE EMSA with sequencing of bound and unbound); 25 mM Tris-HCl pH 7.4, 150 mM KCl, 5 mM MgCl2, 10% glycerol, 1 mM DTT, 40 ng/uL salmon sperm DNA; 400 nM Cas12a, 480 nM crRNA, 50 nM library, 37 C 1 h; native PAGE at room temperature; high values mean tight binding", "details": "protein: recombinant", "units": {"binding signal": "lnKA"}}
{"binder": "B1", "binding signal": -5.63}
{"binder": "B2", "binding signal": -5.9}
{"binder": "B3", "binding signal": -5.91}
{"binder": "B4", "binding signal": -5.99}
{"binder": "B5", "binding signal": -5.82}
{"binder": "B6", "binding signal": -6.02}
{"binder": "B7", "binding signal": -5.86}
{"binder": "B8", "binding signal": -5.83}
{"binder": "B9", "binding signal": -5.97}
{"binder": "B10", "binding signal": -5.85}
{"binder": "B11", "binding signal": -5.75}
{"binder": "B12", "binding signal": -5.78}
{"binder": "B13", "binding signal": -5.71}
{"binder": "B14", "binding signal": -5.66}
{"binder": "B15", "binding signal": -2.96}
{"binder": "B16", "binding signal": -4.74}
{"binder": "B17", "binding signal": -5.48}
{"target": "d-enCas12a-Ultra (Acidaminococcus sp., UniProt U2UMQ6 1-1307, E174R;S542R;K548R;M537R;F870L;D908A;E993A;D1235A)", "assay": "Spec-seq (native PAGE EMSA with sequencing of bound and unbound); 25 mM Tris-HCl pH 7.4, 150 mM KCl, 5 mM MgCl2, 10% glycerol, 1 mM DTT, 40 ng/uL salmon sperm DNA; 400 nM Cas12a, 480 nM crRNA, 50 nM library, 37 C 1 h; native PAGE at room temperature; high values mean tight binding", "details": "protein: recombinant", "units": {"binding signal": "lnKA"}}
{"binder": "B1", "binding signal": -3.01}
{"binder": "B2", "binding signal": -3.51}
{"binder": "B3", "binding signal": -3.51}
{"binder": "B4", "binding signal": -3.45}
{"binder": "B5", "binding signal": -3.32}
{"binder": "B6", "binding signal": -3.32}
{"binder": "B7", "binding signal": -3.45}
{"binder": "B8", "binding signal": -3.42}
{"binder": "B9", "binding signal": -2.67}
{"binder": "B10", "binding signal": -3.43}
{"binder": "B11", "binding signal": -3.35}
{"binder": "B12", "binding signal": -3.48}
{"binder": "B13", "binding signal": -3.48}
{"binder": "B14", "binding signal": -3.45}
{"binder": "B15", "binding signal": -0.56}
{"binder": "B16", "binding signal": -1.64}
{"binder": "B17", "binding signal": -1.86}
